Results from PubChem BioAssay (NCI).
This is part of a sample that, as a whole, favours compounds with a hit. Of some 83,000 tested, about 20% had one in any assay.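 Treatment: one concentration, 48 hours, 96-well format. Scoring: percent growth, with anything below 10 considered active.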 A number with no mark means an inactive call. Calls of active or inactive are those of the source.

Tests used:
Assay in all cases: NCI-60 one-dose screen, 48 h (100 = growth as untreated, 0 = no growth, -100 = all killed)
Conditions in all cases: 10 µM unless noted
NCI-H23 lung = tested on: NCI-H23 lung
NCI-H226 lung = tested on: NCI-H226 lung
NCI-H322M lung = tested on: NCI-H322M lung
HOP-62 NSCLC = tested on: HOP-62 NSCLC
NCI-H460 lung = tested on: NCI-H460 lung
HOP-92 NSCLC = tested on: HOP-92 NSCLC
NCI-H522 lung = tested on: NCI-H522 lung
A549/ATCC NSCLC = tested on: A549/ATCC NSCLC
786-0 renal = tested on: 786-0 renal
COLO 205 colon = tested on: COLO 205 colon
DU-145 prostate = tested on: DU-145 prostate
K-562 leukemia = tested on: K-562 leukemia
MALME-3M melanoma = tested on: MALME-3M melanoma
MDA-MB-231 breast = tested on: MDA-MB-231 breast
RXF 393 renal = tested on: RXF 393 renal
SF-268 CNS = tested on: SF-268 CNS
SF-295 CNS = tested on: SF-295 CNS
SF-539 CNS = tested on: SF-539 CNS
M14 melanoma = tested on: M14 melanoma

Compound	growth (NCI-H23 lung)	growth (NCI-H226 lung)	growth (NCI-H322M lung)	growth (HOP-62 NSCLC)	growth (NCI-H460 lung)	growth (HOP-92 NSCLC)	growth (NCI-H522 lung)	growth (A549/ATCC NSCLC)	growth (786-0 renal)	growth (COLO 205 colon)	growth (DU-145 prostate)	growth (K-562 leukemia)	growth (MALME-3M melanoma)	growth (MDA-MB-231 breast)	growth (RXF 393 renal)	growth (SF-268 CNS)	growth (SF-295 CNS)	growth (SF-539 CNS)	growth (M14 melanoma)
COc1ccc(/C=C/C(=O)/C=C/c2cc3ccc(Cl)cc3[nH]c2=O)cc1	81.1%	81%	97.2%	85.3%	86.7%	103%	82.3%	93.1%	94.9%	90.5%	88.2%	53.2%	107%	59.4%	86.9%	86.5%	94.8%	92%	86.4%
COc1cc(C(=O)N2CCN(C(=O)c3ccco3)CC2)c(N)cc1OCc1ccccc1	111%	88.4%	91.3%	94.6%	113%	61%	84.4%	93.3%	95.6%	125%	115%	85.3%	107%	101%	89.9%	108%	115%	98.2%	102%
CCCS(=O)(=O)c1nc(NC2CC2)cc(-c2ccc3c(ccn3C3CC(C)(C)NC(C)(C)C3)c2)n1	10%	-63% (active)	32.5%	7.4% (active)	-74.1% (active)	87.6%	-64.1% (active)	-61.4% (active)	-87.3% (active)	-48.8% (active)	8.45% (active)	-52.6% (active)	-56.3% (active)	-78.8% (active)	-87.3% (active)	-48.7% (active)	-48.9% (active)	-88.1% (active)	-78.2% (active)
Cc1ccc2nc(SCn3nnc4ccccc4c3=O)[nH]c2c1	100%	110%	135%	88.9%	99.5%	82.8%	89.5%	113%	107%	75.9%	96.5%	74.4%	323%	97.9%	117%	111%	109%	86.4%	102%
Cc1ccc2c(c1)C(C)Cc1c(N(C)C)ncnc1N2C (stereo not drawn)	50.5%	81.8%	81.2%	36.4%	15.5%	52.4%	4.76% (active)	49.3%	34.8%	32.4%	68.7%	12.8%	53.2%	56.3%	40.1%	47.3%	6.52% (active)	28.3%	24.7%
O=C(Nc1ccc(F)cc1)c1cc([N+](=O)[O-])ccc1O	50.1%	88.3%	64.3%	65.2%	64.2%	15.7%	15.3%	68.1%	80.2%	81.5%	78.3%	45.3%	37.4%	65.9%	68.2%	72.9%	78.6%	47.3%	75.7%
C=C1C(=O)O[C@H]2[C@H]1CC/C(Cn1cc(-c3ccsc3)nn1)=C\CC[C@@]1(C)O[C@@H]21	-14.9% (active)	7.54% (active)	72.7%	28.4%	41%	-72.9% (active)	-67.8% (active)	13.8%	-86.7% (active)	-61% (active)	-83.5% (active)	-16.2% (active)	-66.4% (active)	-58% (active)	-56.7% (active)	-25.8% (active)	53.9%	-72.1% (active)	-56.7% (active)
COc1cc(C(=O)CCCl)ccc1O	91.8%	88.9%	106%	112%	106%	95.6%	-24.2% (active)	102%	106%	109%	107%	97.4%	88.7%	94.3%	98.2%	96.1%	100%	94.7%	111%
COC(=O)CC/C(C)=N\Nc1ccc([N+](=O)[O-])cc1	95.8%	76.3%	76.5%	59.7%	24.8%	92.7%	38.4%	24.6%	75.4%	54%	85.5%	4.87% (active)	104%	79.6%	101%	72.4%	72.4%	65.8%	20.4%
C=C1C(=O)O[C@H]2[C@H]1CC/C(COC(=O)NCCc1ccc(Br)cc1)=C\CC[C@@]1(C)O[C@@H]21	62.6%	13.2%	85.4%	54.6%	61.2%	33.6%	-52.1% (active)	77.8%	-52.9% (active)	-25.3% (active)	-33.6% (active)	5.94% (active)	73.7%	-33.4% (active)	-35.3% (active)	42.4%	86.5%	20.2%	19.9%
Cc1ccc2nc(-c3c(N)n[nH]c3CCCO)[nH]c(=O)c2c1	105%	97.5%	107%	92.1%	110%	82.8%	114%	103%	101%	105%	121%	102%	137%	99.5%	167%	104%	114%	96.4%	102%
CC(C)CCC[C@@H](C)[C@H]1CC[C@H]2[C@@H]3CC[C@H]4C/C(=N/O)CC[C@]4(C)[C@H]3CC[C@]12C	107%	92.1%	103%	92.8%	106%	101%	104%	73.1%	102%	108%	116%	91.2%	104%	98.8%	102%	110%	101%	109%	104%
O=C(/C=C/CN1CCOCC1)Nc1cc2c(Nc3ccc(F)c(Cl)c3F)ncnc2cc1OCCOC(F)F	69.2%	70%	8.76% (active)	51.2%	49.4%	-8.94% (active)	8.53% (active)	40.5%	38.9%	71.9%	39.7%	52%	81.6%	33.8%	36.4%	48.3%	71.7%	63.5%	62.3%
COc1ccc2c(c1)NC(=O)CN2c1nc(C)nc2ccccc12	20.4%	65.8%	42.8%	29.2%	2.28% (active)	-5.74% (active)	-21.1% (active)	21.3%	19.8%	-35% (active)	-0.215% (active)	9.83% (active)	67.6%	11.6%	55.1%	24.4%	14.2%	-0.932% (active)	10.8%
CCN(Cc1ccc(CN(CC)C(=O)C(Cl)(Cl)Cl)cc1)C(=O)C(Cl)(Cl)Cl	67.6%	83.9%	118%	98.2%	86.7%	33.1%	74%	79.2%	72.6%	95.7%	97.7%	27%	68.4%	98.2%	101%	80.5%	76.4%	101%	89.9%
COc1ccc2c(c1)C(C)Cc1c(N(C)C)ncnc1N2C (stereo not drawn)	52.7%	81.6%	53.9%	35.5%	16.1%	50.5%	-0.111% (active)	50.5%	33%	15.8%	53.5%	15.1%	56.4%	54.3%	49%	46.1%	9.16% (active)	6.17% (active)	25.5%
COc1ccccc1OCC(=O)Nc1sc2c(c1C(N)=O)CCC2	114%	80.7%	105%	49.7%	25.6%	2.69% (active)	84.1%	85.8%	75.1%	86.1%	58.4%	52.5%	91.9%	92.1%	48.1%	43.7%	15.2%	59.6%	66.4%
